In PubChem BioAssay (NCI) one finds growth data, which are given here for 15 compounds.

Common to all, as to experiment: NCI-60 one-dose screen, 48 h (100 = growth as untreated, 0 = no growth, -100 = all killed)
What all share (details): 10 µM unless noted

Assay [1] deals with DU-145 prostate.
The subject of assay [2] is K-562 leukemia.
Assay [3] relates to MALME-3M melanoma.
Assay [4] has as its system MDA-MB-231 breast.
Assay [5] has as its system RXF 393 renal.
For assay [6], the system named is SF-268 CNS.
In assay [7] the test system is SF-295 CNS.
Assay [8] deals with SF-539 CNS.
Assay [9] concerns UACC-257 melanoma.
Assay [10] deals with M14 melanoma.

Where “and” joins values, the source holds several entries; their conditions need not be identical. Equal entries are not always repeated. About 83,000 compounds went through this panel and 20% of them were active in at least one assay; those are over-represented in the sample as a whole.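 96-well plates, one dose, 48 hours. Percent growth reported; active if below 10.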 More than one record can exist for a structure, and the calls need not agree. Calls of active or inactive are those of the source.

With `COc1ccccc1/C=N\N=C(N/N=C/c1ccccc1OC)N/N=C/c1ccccc1OC`, the growth in assay [1] was 71.5% (inactive) and 53.4% (inactive); in [2], 34.1% (inactive) and 11.4% (inactive); in [3] it was 52.1% (inactive); in [4], 73.8% (inactive) and 51.3% (inactive); in [5], 94.5% (inactive) and 60.1% (inactive); in assay [6] it was 63.6% (inactive) and 25.6% (inactive). Moreover, the growth is 52.1% (inactive) in [7]; 83.7% (inactive) and 42.1% (inactive) in [8]; 90.9% (inactive) and 31% (inactive) in assay [9]; 59.9% (inactive) and 26.6% (inactive) in assay [10].
Take `Cn1c(SSc2ccc(-c3cccnc3)n2C)ccc1-c1cccnc1`: the growth in assay [1] was 115% (inactive) and 107% (inactive); in [2], 75.9% (inactive) and 7.91% (active); in assay [3], 102% (inactive) and 105% (inactive); in assay [4] it was 91.4% (inactive) and 110% (inactive); in [5], 105% (inactive) and 110% (inactive); in [6], 82.1% (inactive) and 93.5% (inactive). Besides, the growth in assay [7] is 77.9% (inactive) and 93.7% (inactive); in assay [8], 116% (inactive) and 122% (inactive); in assay [9], 86.1% (inactive) and 93.8% (inactive); in [10], 101% (inactive) and 98.4% (inactive).
As to `CC1=C[C@H]2c3c(c(O)c(O)c4oc5cc(O)cc(O)c5c(=O)c34)[C@H](c3cc(O)c(O)c4oc5cc(O)cc(O)c5c(=O)c34)[C@H]2C(C)(C)C1`, the growth was 22.6% (inactive) and -4.25% (active) in [1]; 2.32% (active) in assay [2]; 10.8% (inactive) and -30.5% (active) in assay [3]; -7.38% (active) and -58.3% (active) in [4]; -4.11% (active) in assay [5]; 10.3% (inactive) and -12.3% (active) in assay [6]. Besides, the growth is -47.5% (active) and -27.1% (active) in [7]; -33.5% (active) and -26.5% (active) in [8]; 21% (inactive) and 0.565% (active) in assay [9]; -9.96% (active) and -19.6% (active) in assay [10].
As to `CN1CCN(C2CCN(C(=O)Nc3cc(Oc4ccc(NC(=O)C5(C(=O)Nc6ccc(F)cc6)CC5)c(F)c4)ccn3)CC2)CC1`, the growth was 8.48% (active) and 69.1% (inactive) in assay [1]; 0.176% (active) and 37.1% (inactive) in assay [2]; -86.6% (active) and 60.2% (inactive) in assay [3]; -65.7% (active) and 68.3% (inactive) in assay [4]; -91.7% (active) and 86.4% (inactive) in assay [5]; -22.5% (active) and 90.8% (inactive) in assay [6]. In addition, the growth was -87.8% (active) and 50.8% (inactive) in [7]; -96.4% (active) and 58.7% (inactive) in assay [8]; -91.6% (active) and 95.8% (inactive) in assay [9]; -77.3% (active) and 57% (inactive) in assay [10].
In the case of `CC(CN=Cc1ccccc1O)N=Cc1ccccc1O` (stereo not given), the growth was 121% (inactive) and 105% (inactive) in assay [1]; 78.7% (inactive) and 88.2% (inactive) in assay [2]; 124% (inactive) and 110% (inactive) in assay [3]; 111% (inactive) and 104% (inactive) in assay [4]; 102% (inactive) and 91% (inactive) in [5]; 108% (inactive) and 91% (inactive) in assay [6]. For the same compound, the growth is 112% (inactive) in assay [7]; 94.9% (inactive) and 87.9% (inactive) in [8]; 87.7% (inactive) and 121% (inactive) in assay [9]; 106% (inactive) and 102% (inactive) in assay [10].
Turning to `COc1cc(/C=N/Nc2nc3c([nH]2)c(=O)n(C)c(=O)n3C)ccc1O`, the growth in assay [1] was 114% (inactive); in assay [2], 91.4% (inactive) and 106% (inactive); in assay [3], 88.5% (inactive) and 97.9% (inactive); in assay [4], 96.4% (inactive) and 107% (inactive); in assay [5], 122% (inactive) and 123% (inactive); in [6], 104% (inactive) and 109% (inactive). Besides, the growth in assay [7] was 115% (inactive) and 118% (inactive); in assay [8] it was 89.9% (inactive) and 104% (inactive); in [9], 102% (inactive) and 110% (inactive); in assay [10], 102% (inactive) and 108% (inactive).
On to `CCOC(=O)Nc1nc2ccccc2[nH]1`, for which the growth was 121% (inactive) and 38.4% (inactive) in assay [1]; 103% (inactive) and 7.77% (active) in assay [2]; 101% (inactive) and 52.5% (inactive) in assay [3]; 110% (inactive) and 64% (inactive) in [4]; 118% (inactive) and 66.3% (inactive) in [5]; 115% (inactive) and 48.8% (inactive) in assay [6]. In addition, the growth in [7] was 101% (inactive) and 8.06% (active); in [8] it was 105% (inactive) and 28.5% (inactive); in assay [9], 93.2% (inactive) and 58% (inactive); in assay [10] it was 105% (inactive) and 22.4% (inactive).
In the case of `CC1=CCC2CC1C2(C)C` (stereo not given), the growth in assay [1] is 98.6% (inactive) and 112% (inactive); in [2], 102% (inactive) and 98.4% (inactive); in assay [3], 101% (inactive) and 127% (inactive); in [4], 95.8% (inactive) and 96.9% (inactive); in assay [5], 102% (inactive) and 71% (inactive); in assay [6] it was 115% (inactive) and 94.1% (inactive). For the same compound, the growth was 94.2% (inactive) and 106% (inactive) in [7]; 102% (inactive) in assay [8]; -8.84% (active) and 108% (inactive) in assay [9]; 98.3% (inactive) and 90.3% (inactive) in assay [10].
Regarding `NC(=S)NS(=O)(=O)c1ccc(N)cc1`, the growth in assay [1] is 125% (inactive); in assay [2], 103% (inactive); in assay [3], 96.6% (inactive); in [4], 117% (inactive); in [5] it was 101% (inactive); in assay [6] it was 107% (inactive). Besides, the growth in assay [7] was 94.7% (inactive); in assay [8] it was 98.7% (inactive); in [9], 101% (inactive); in assay [10] it was 106% (inactive).
Take `NC(=O)c1ccccc1OCC(O)CO` (stereo not given): the growth in [1] is 114% (inactive); in [2], 107% (inactive); in assay [3] it was 115% (inactive); in assay [4] it was 103% (inactive); in [5], 98.9% (inactive); in assay [6], 105% (inactive). Further, the growth in assay [7] is 83.1% (inactive); in assay [8] it was 90.2% (inactive); in assay [9], 97.9% (inactive); in [10], 112% (inactive).
For the compound `CC(=O)c1ccc2c(c1)N(CCCN1CCN(CCO)CC1)c1ccccc1S2`, the growth is 104% (inactive) and 53.3% (inactive) in [1]; 95.3% (inactive) and -16.7% (active) in assay [2]; 86.5% (inactive) and -80% (active) in assay [3]; 91% (inactive) and -12.3% (active) in assay [4]; 32.6% (inactive) and -8.21% (active) in assay [5]; 98.3% (inactive) and 37.5% (inactive) in [6]. Moreover, the growth is 100% (inactive) and -53% (active) in assay [7]; 89% (inactive) and 14.7% (inactive) in assay [8]; 30.4% (inactive) and -66.5% (active) in [9]; 94.8% (inactive) and -87.4% (active) in assay [10].
Consider `Nc1nc2ncc(CNc3ccc(C(=O)N[C@@H](CCc4nn[nH]n4)C(=O)O)cc3)nc2c(=O)[nH]1`, for which the growth in [1] was 99.4% (inactive) and 110% (inactive); in assay [2] it was 90.7% (inactive); in assay [3] it was 96.9% (inactive) and 104% (inactive); in assay [4] it was 110% (inactive) and 99.7% (inactive); in assay [5], 104% (inactive) and 96.3% (inactive); in [6], 98% (inactive) and 99.5% (inactive). Further, the growth was 98.6% (inactive) and 100% (inactive) in [7]; 91% (inactive) and 110% (inactive) in assay [8]; 106% (inactive) and 91.8% (inactive) in assay [9]; 88% (inactive) and 98.6% (inactive) in assay [10].
As to `CCC(O)c1ccccc1` (stereo not given), the growth was 120% (inactive) and 118% (inactive) in assay [1]; 96.8% (inactive) and 104% (inactive) in [2]; 114% (inactive) and 111% (inactive) in assay [3]; 95.9% (inactive) and 112% (inactive) in assay [4]; 8.94% (active) and 98.9% (inactive) in assay [5]; 113% (inactive) in [6]. In addition, the growth was 95% (inactive) and 115% (inactive) in assay [7]; 89.2% (inactive) and 105% (inactive) in assay [8]; 135% (inactive) and 85.4% (inactive) in assay [9]; 100% (inactive) in [10].
For `COc1ccccc1NC(=O)OCC#CCOC(=O)Nc1ccccc1OC`, the growth in [1] is 146% (inactive) and 96.5% (inactive); in [2], 75% (inactive) and 57.3% (inactive); in assay [3], 96.6% (inactive); in assay [4], 102% (inactive) and 105% (inactive); in assay [5] it was 102% (inactive) and 90.3% (inactive); in [6], 116% (inactive) and 89.4% (inactive). For the same compound, the growth in assay [7] is 105% (inactive) and 94% (inactive); in assay [8], 99.9% (inactive) and 91.6% (inactive); in [9], 100% (inactive) and 91.1% (inactive); in assay [10] it was 106% (inactive) and 95.5% (inactive).
`O=C(O)CCCCc1ccc([N+](=O)[O-])cc1`: the growth in [1] is 106% (inactive) and 114% (inactive); in assay [2], 83.7% (inactive) and 103% (inactive); in [3], 102% (inactive) and 106% (inactive); in assay [4] it was 112% (inactive) and 95% (inactive); in [5], 116% (inactive) and 148% (inactive); in [6], 98.9% (inactive) and 115% (inactive). Besides, the growth in [7] was 113% (inactive); in [8], 94.3% (inactive) and 102% (inactive); in assay [9], 125% (inactive) and 97.8% (inactive); in [10], 102% (inactive) and 104% (inactive).
